Source: PubChem BioAssay
The list is not random: actives were taken first. Their share in the collection is about 10%.
hNpr1 antagonist = human Npr1 receptor antagonism. HEK293 hNpr1 GloSensor cGMP, ANP-stimulated luminescence. AID 1347048. P16066. Potency, µM (highest dose often 46.3 µM), for the others: at the top dose activity change, negative = inhibition, usual class: inhibitors. 76,000 compounds, 1.6% hits; calls by dose curve; note: % is set by controls: 0 for no effect and ±100 for the full control effect; nearly all actives have a fitted effect of over 60% in size
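HEK293 cells stably expressing human Npr1 and cGMP GloSensor pGS-40F, loaded 2 h with 2% GloSensor reagent, given compound 30 min at room temperature. Luminescence read before and 20 min after 0.1 nM hNppA.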
HEK cytotox = HEK 293 cell cytotoxicity; HEK 293 viability, ATP luminescence (CellTiter-Glo), 48-72 h; Potency, µM (series often up to 115 µM), for the others: at the top dose activity change, negative = cytotoxicity, usual class: inhibitors; 94,000 compounds, 6.6% hits; note: % is set by controls: 0 for no effect and ±100 for the full control effect; nearly all actives have a fitted effect of over 60% in size
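Cells seeded first (HEK 293, 250 cells/well), then compound added by pintool. Incubation ran 48 or 72 hr at 37 degree Celsius. CellTiter-Glo was added and luminescence imaged after 10 min at room temperature.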
GPT2 inh = inhibitors of human GPT2 alanine aminotransferase; Q8TD30; Recombinant GPT2, coupled pyruvate oxidase/HRP Amplex Red fluorescence; Potency, µM (titrated, usually from 57.7 µM), for inactives: at the highest dose activity change, negative = inhibition, hits mostly inhibitors; 100,000 compounds, 0.25% hits; AID 1671188; note: % is set by controls: 0 for no effect and ±100 for the full control effect; nearly all actives have a fitted effect of over 60% in size
Target sequence (Q8TD30 whole entry, looked up): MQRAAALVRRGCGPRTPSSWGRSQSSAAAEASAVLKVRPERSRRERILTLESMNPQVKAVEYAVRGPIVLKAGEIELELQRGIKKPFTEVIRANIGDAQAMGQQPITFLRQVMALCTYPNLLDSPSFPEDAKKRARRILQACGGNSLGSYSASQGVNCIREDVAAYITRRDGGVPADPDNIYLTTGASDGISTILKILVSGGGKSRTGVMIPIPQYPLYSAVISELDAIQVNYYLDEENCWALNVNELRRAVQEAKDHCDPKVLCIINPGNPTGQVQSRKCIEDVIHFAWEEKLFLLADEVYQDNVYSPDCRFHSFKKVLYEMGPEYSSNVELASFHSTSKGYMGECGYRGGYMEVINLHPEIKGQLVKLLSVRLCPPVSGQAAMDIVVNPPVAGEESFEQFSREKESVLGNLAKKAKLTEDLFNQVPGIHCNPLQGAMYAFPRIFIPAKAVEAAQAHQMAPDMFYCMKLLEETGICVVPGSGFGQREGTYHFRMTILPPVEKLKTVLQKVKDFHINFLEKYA
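Fluorescence of coupled pyruvate oxidase/HRP/Amplex Red system (50uM Amplex, 30 min, dark) reports pyruvate formed by GPT2. Enzyme reaction: 10ng/uL GPT2, 2mM L-alanine, 250uM a-KG, 30 min room temperature, pH 7.5; 50uM AOA control.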
NIH3T3 tox = kills NIH 3T3 cells; NIH 3T3 viability, CellTiter-Glo ATP luminescence, 48-72 h; Potency, µM (doses to about 96.7 µM), for the others: at the top dose activity change, negative = cytotoxicity, usual class: inhibitors; 94,000 compounds, 4.3% hits; note: % is set by controls: 0 for no effect and ±100 for the full control effect; nearly all actives have a fitted effect of over 55% in size
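Cytotoxicity is measured as loss of cellular ATP: NIH 3T3 cells (400/well) are exposed to compound for 48 or 72 hr at 37 °C, then CellTiter-Glo luminescence is imaged after 10 min at room temperature.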
FLuc inh-1 = blocks purified firefly luciferase enzyme activity. purified P. pyralis luciferase, luminescence, biochemical. P08659. 76,000 compounds, 2.5% hits. Potency, µM (doses to about 115 µM), usual class: inhibitors; note: % is set by controls: 0 for no effect and ±100 for the full control effect; nearly all actives have a fitted effect of over 65% in size
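FLuc 10nM, D-luciferin 10uM, ATP 10uM, Mg acetate 10mM, Tris acetate pH 7.5, Tween/BSA; cpd qHTS; enzyme added last; CCD luminescence.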
FLuc SDR -ATP = binders stabilizing firefly luciferase, without ATP. shares compounds with FLuc inh-1. Purified FLuc-C-HiBiT, Nano-Glo HiBiT luminescence, no ATP. AID 1963318. Potency, µM (doses to about 32.7 µM), for the others: top-dose activation (signal gain), most hits filed as activators. 1,300 compounds, 7.8% hits; note: nearly all actives have a fitted effect of over 55% in size
FLuc SDR ATP = stabilizes firefly luciferase with ATP present; shares compounds with FLuc inh-1; purified FLuc-C-HiBiT + ATP, HiBiT complementation luminescence; Potency, µM (titrated, usually from 32.7 µM), for inactives: top-dose activation (gain of signal), actives largely listed as activators; 1,300 compounds, 8.7% hits; AID 1963319;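 note: signal reports ligand binding via conformational change of the enzyme rather than luciferase catalysis; % of control where 0% means no effect; nearly all actives have a fitted effect of over 55% in size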
FLuc inh-2 = firefly luciferase enzyme inhibition. shares compounds with FLuc inh-1. purified FLuc-C-HiBiT enzyme, luciferin luminescence. Potency, µM (top dose mostly 32.7 µM), inactives show at the highest dose activity change, negative = inhibition, hits mostly inhibitors. 1,300 compounds, 42% hits; note: % is set by controls: 0 for no effect and ±100 for the full control effect; nearly all actives have a fitted effect of over 70% in size
Starred values were filed as active, the others as inactive; i = inactive; ? = inconclusive; . = no result given; [ ] = another dose, or the depositor's remark. Unless noted, calls come from the whole dose curve; as a rule, active = well fitted curve in the direction sought with a large enough effect; inconclusive = small, poorly fitted or top-dose-only effect, or another doubt; inactive = no such curve, though single readings can be large; an effect the other way counts as inactive or inconclusive. Potency is the fitted concentration of half-maximal effect.

SMILES	hNpr1 antagonist	HEK cytotox	GPT2 inh	NIH3T3 tox	FLuc inh-1	FLuc SDR -ATP	FLuc SDR ATP	FLuc inh-2
CCOC(=O)c1cccc(NC(=O)CCc2c(C)nc3cc(-c4ccc(Cl)cc4)nn3c2C)c1	.	.	.	.	.	13%	?	8.8µM*
CC1=NS(=O)(=O)N(C)C=C1C(=O)OCc1nc(-c2ccccc2)no1	-9%	?	i	-24%	i	.	.	.
Cc1ccc(NC(=O)Nc2cccn3nc(C)nc23)cc1	-8%	?	?	?	7.9µM*	?	17%	?
O=C(c1ccccc1)N1CCCC(c2nn(-c3ccccn3)c(=O)[nH]2)C1 (stereo unspecified)	.	4%	i	3%	.	.	.	.
COc1ccc(NC(=O)c2cc3n(n2)CC(c2ccc4c(c2)OCO4)OC3)c(OC)c1 (stereo unspecified)	-5%	?	i	?	i	.	.	.
CN(c1cc(=O)c2ccnc(Nc3ccc(F)c(Cl)c3)c2o1)C1CCOCC1	-12%[70.6 µM]	?	i	?	i	.	.	.
Oc1cc(-c2nc3ccccc3s2)cc2c1OCCN(Cc1cn[nH]c1-c1ccc(Cl)cc1)C2	.	.	.	.	.	13%	8%	-1%
Cc1ccc(NC(=O)C2CCN(C(=O)c3ncn4c3COC(c3ccccc3)C4)CC2)cc1 (stereo unspecified)	-23%	9%	i	-9%	2µM*	12%	1.6µM*	1.8µM*
COc1ccc(NC(=O)Nc2ccc(C)n(CC(=O)N3CCCCCC3)c2=O)cc1	-1%	-2%	-8%	i	8.9µM*	?	?	9.9µM*
CCOc1cc2sc(N3CCC(C(=O)Nc4ccc(C(C)C)cc4)CC3)nc2cc1Br	.	.	.	.	.	16%	?	7µM*
COc1cc2c(cc1OC)C(CNC(=O)c1ccc(C)cc1)N(C(=O)Nc1ccccc1F)CC2 (stereo unspecified)	-1%	?	i	-9%	i	.	.	.
Cn1ccnc1CN1CCNc2cc(Nc3ccccc3)ncc2C1	-14%[70.6 µM]	?	-5%[88.5 µM]	?	4.5µM*	26%[49.3 µM]	17%[49.3 µM]	?
CCOc1ccc(NC(=O)CCc2c(C)nc3cc(-c4ccc(Cl)cc4)nn3c2C)cc1	.	.	.	.	.	22%	0.99µM*	2.8µM*
CCOc1cccc2cc(-c3nc(-c4ccccc4C)no3)c(=O)oc12	.	.	.	.	.	?	?	?
Cc1ccc(-c2nnc(SCc3ccccc3)o2)cc1	.	.	.	.	.	15%	18%	?
Cc1c(C(=O)NCc2cccc(Br)c2)oc2ccc3c(c12)C(=O)CC(C)(C)O3	.	.	.	.	.	17%	10%	?
COc1ccc(C(=O)N2CCn3c(nn(-c4ccc(OC)cc4)c3=O)C2)cc1	.	-5%	0%	?	.	.	.	.
Cc1ccc(NC(=O)c2oc3ccc4c(c3c2C)C(=O)CC(C)(C)O4)c(C)c1	.	.	.	.	.	20%	?	?
Cc1nn(-c2ccc(C(C)(C)C)cc2)c(C)c1[C@@H]1C=C[C@@H](NC(=O)CCCC(=O)O)C1	-11%[70.6 µM]	-24%[172 µM]	-24%[88.5 µM]	?	22µM*	25%[49.3 µM]	?	?
Cc1csc(NC(=O)c2nc3c(o2)CCN(Cc2ccccc2F)CC3)n1	-21%[70.6 µM]	?	-14%[88.5 µM]	?	4.5µM*	?	18%[49.3 µM]	?
Cc1ccc(NC(=O)N2CCC(CCNC(=O)c3ccc(F)cc3)CC2)cc1F	-28%	?	-13%	?	10µM*	21%	13%	?
Cc1ccccc1NC(=O)N1CCCC(c2noc(COc3ccccc3)n2)C1 (stereo unspecified)	-22%	?	-21%	?	i	.	.	.
Cc1nc(N2CCC(NC(=O)c3ccc(C#N)cc3)CC2)cc(C(F)(F)F)n1	?	-23%	-7%	-17%	i	.	.	.
CC(=O)c1cccc(NC(=O)c2nc3ccccc3n(C)c2=O)c1	.	.	.	.	.	4.4µM*	?	3.1µM*
O=C(NCc1cccc(C(F)(F)F)c1)c1ccc2nnc(-c3ccoc3)n2c1	.	?	i	?	.	.	.	.
SMILES	hNpr1 antagonist	HEK cytotox	GPT2 inh	NIH3T3 tox	FLuc inh-1	FLuc SDR -ATP	FLuc SDR ATP	FLuc inh-2
Cc1ccc(C(=O)NCCn2cccc2-c2nc(-c3ccc4c(c3)OCO4)no2)cn1	-25%	28µM*	i	?	13µM*	26%	17%	?
COc1ccc(-c2nc3ccccc3s2)cc1NC(=O)COc1cccc(C)c1	.	.	.	.	.	15%	8%	-13%
Nc1c(C(=O)Nc2ccc(C(=O)O)cc2)sc2nc3c(cc12)CCCC3	.	.	.	.	.	11µM*	0.25µM*	0.18µM*
Cc1ccc(NS(=O)(=O)c2ccccc2)c(=O)n1CC(=O)N1CCCCC1	2%	-21%	4%	-9%	i	.	.	.
O=C(Nc1ccc(-c2nnc3n2CCCC3)cc1)c1ccc(F)c(F)c1	2%	-12%	-10%	-8%	i	.	.	.
COc1ccc(-c2cn3c(n2)CO[C@@H](CNC(=O)CCC(=O)O)C3)cc1	8%[70.6 µM]	i	1%[88.5 µM]	i	i	.	.	.
COc1ccc(NC(=O)N2CCCC2c2noc(COc3ccc(F)cc3)n2)cc1OC (stereo unspecified)	-3%	-9%	4%	-12%	i	.	.	.
Cc1cccc(C(=O)Nc2ccc(-c3nc4ccccc4s3)cc2Cl)c1	.	.	.	.	.	13%	8%	-1%
CN(CCc1ccccc1)c1cnn(CCCn2cnnn2)c(=O)c1	7%	0%	-7%	i	i	.	.	.
Clc1ccc(C2Cn3nnc(-c4noc(C5(c6ccccc6)CC5)n4)c3CO2)cc1 (stereo unspecified)	0%	-4%	i	-14%	i	.	.	.
O=C(Nc1cccnc1)c1nc2c(o1)CCN(Cc1ccc(O)cc1)CC2	.	.	.	.	.	23%[49.3 µM]	16%[49.3 µM]	?
Cc1noc(C)c1-c1ncc2c(n1)OCCN(Cc1ccccc1)C2=O	-8%[70.6 µM]	-41%[172 µM]	-9%[88.5 µM]	?	i	.	.	.
Cc1ccc(-n2nc(C)c([C@@H]3C=C[C@@H](NC(=O)COCC(=O)O)C3)c2C)cc1Cl	0%[70.6 µM]	-20%[172 µM]	-22%[88.5 µM]	-23%[174 µM]	35µM*	10%[49.3 µM]	9%[49.3 µM]	-1%[49.3 µM]
COc1ccc(F)c(-c2nc(CN(C)CC3(CO)CC3)c(C)o2)c1	4%	-2%	-2%	-19%	?	.	.	.
CCc1ccc(S(=O)(=O)N2CCN(C3CCN(CCc4ccccc4)C3=O)CC2)cc1 (stereo unspecified)	-21%	?	2%	?	i	.	.	.
O=C(Nc1ccc(Cl)cc1)Nc1ccc2n(c1=O)C[C@H]1C[C@@H]2CN(C(=O)c2ccc3ccccc3c2)C1	-23%	28µM*	2%	40µM*	14µM*	13%	8%	?
COCC1CN(C2CCC2)CC12CCN(C(=O)Cc1ccc(OC)cc1)CC2 (stereo unspecified)	-10%	?	i	?	i	.	.	.
